The panel holds about 83,000 compounds, 20% with a hit somewhere; the sample as a whole holds those more often.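 Single-dose data. Exposure time 48 hours. Values below 10 considered active.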 Values without a mark were called inactive. Calls of active or inactive are those of the source.
The molecules below were run on A498 renal (assay: NCI-60 one-dose screen, 48 h (100 = growth as untreated, 0 = no growth, -100 = all killed)). Details: 10 µM.
Experimental: Growth inhibition of the A498 human tumor cell line is measured as a screen for anti-cancer activity. Cells are grown in 96 well plates and exposed to the test compound for 48 hours. Compounds are tested at a single concentration, which is 10^-5 M for most compounds. The reported endpoint is percent growth (GI% or GIPRCNT), where numbers from 0 - 100% represent growth inhibition, and numbers from -100% - 0 represent cell death. For example, a value of 40 represents 60% growth inhibition. A value of 0 means no net growth occurred over the course of the experiment. A value of -40 indicates 40% of cells at the beginning of the experiment died by the end of the experiment. A value of -100 means all cells are dead at the end of the experiment.
NCI-60 Human Tumor Cell Lines Screen was performed using the standard one-dose NCI protocol, which is described in more detail at https://dtp.cancer.gov/discovery_development/nci-60/default.htm.
Compounds with GIPRCNT values below 10 were considered active. Activity score was based on GIPRCNT using the following formula: […]
Score is 0 for GIPRCNT values of 100 or above, 50 for GIPRCNT values of 0, and 100 for GIPRCNT values of -100.

Row | SMILES | growth
1 | CC1(C)CC(=O)c2c(nc3ccc(Cl)cc3c2-c2ccccc2)C1 | 115%
2 | O=C(CCCC(=O)N/N=C/c1cc(Cl)ccc1O)N/N=C\c1cc(Cl)ccc1O | 63.5%
3 | COc1ccc(-c2cn[nH]c2-c2cc(OC)c(OC)c(OC)c2)cc1 | -12.1% (active)
4 | COc1ccc2oc(=O)cc(C(c3ccc[nH]3)c3ccc[nH]3)c2c1 | -8.63% (active)
5 | FC(F)(F)c1ccc(-c2ncc(-c3ccc(C(F)(F)F)cc3)c(NCc3cc(C(F)(F)F)cc(C(F)(F)F)c3)n2)cc1 | 54.1%
6 | N#Cc1ncc(-c2cc(F)ccc2F)c(NC2CCCCCC2)n1 | 58.2%
7 | CCCCN(CCCC)c1ccc(C(=NC(C)CCCN(CC)CC)c2ccc(N(C)C)cc2)cc1 (stereo not given) | -12.4% (active)
8 | Cc1cc(C(C)(C)CC(C)(C)C)ccc1OCCOCC[N+](C)(C)Cc1ccccc1 | 4.39% (active)
9 | CC(C)/C(=N/O)c1ccccc1 | 113%
10 | O=CNc1c(Cl)cc2c(c1Cl)Cc1cc([N+](=O)[O-])ccc1-2 | 85.9%
11 | CCOC(=O)c1ccc(N(C=O)CCC(=O)CCl)cc1 | -13.5% (active)
12 | O=C1/C(=C/c2cccs2)CCC/C1=C\c1cccs1 | 74.8%
13 | COc1ccc(CSc2nc3cc(OC)c(OC)cc3c(=O)n2-c2ccc(OC)cc2OC)cc1 | 58.6%
14 | CCN(CC)CCn1c(=N)n(CC(O)c2ccc(Cl)c(Cl)c2)c2ccccc21 (stereo not given) | 52.5%
15 | O=C(COc1ccc(-c2nc3ccccc3[nH]2)cc1)N=Nc1c(O)[nH]c2ccccc12 | 86.4%
16 | COc1cccc(-c2nnc(COc3ccc(-c4nc5ccccc5[nH]4)cc3OC)o2)c1 | 71.8%
17 | CCN(CC)CCOC(=O)c1ccc(NC(=O)Nc2cccc(Cl)c2)cc1 | 79.5%
18 | c1ccc(CC(NCCNC(Cc2ccccc2)c2ccccc2)c2ccccc2)cc1 (stereo not given) | 61.8%
19 | CCOC(=O)c1cc2c(n1Cc1cccc(OC)c1)-c1oncc1CC2 | 10.8%
20 | O=C(Nc1cccc(F)c1)Nc1cccc(Cl)c1 | 36.7%

Row | SMILES | growth
21 | CC1(C)CCc2cc(-c3ccn(S(=O)(=O)c4ccc(Cl)cc4)n3)ccc2O1 | 70.8%
22 | CCOC(=O)c1c(C)n(-c2ccc(Cl)cc2)c2ccc(OC(=O)/C=C/c3ccccc3)cc12 | 68.7%
23 | COc1ccc(/C=C2\SC(=S)N(CCCN3CCOCC3)C2=O)c(OC)c1 | 102%
24 | CCCCn1c(=O)[nH]c2c(c1=O)C(c1ccc(Cl)cc1)c1c([nH]c(=O)n(CCCC)c1=O)N2 | 103%
25 | CC(=O)Oc1ccc(C2=Cc3ccc(OC(C)=O)cc3OC2C)cc1 (stereo not given) | 82.6%
26 | COc1cccc(C(=O)NNc2nc(N3CCOCC3)nc(N3CCN(C(c4ccccc4)c4ccccc4)CC3)n2)c1 | 51.3%
27 | CCCn1c(=O)c2c(nc(-c3cccc(OCCCCl)c3)n2C)n(CCC)c1=O | -10.8% (active)
28 | CN(C)Cc1cccs1 | 117%
29 | Clc1cc(Cl)c(Cl)c(-c2nc(-c3cccnc3)cs2)c1 | 104%
30 | O=[N+]([O-])c1ccc(-c2nc(-c3ccccc3)c(-c3ccccc3)n2-c2ccccc2)cc1 | 41.3%
31 | CCCCC(CC#N)(CCC)CCC | 103%
32 | COc1cc(CSc2nc3ccc(Cl)cc3c(=O)n2Cc2ccccc2)cc(OC)c1OC | 24%
33 | CCNC(=S)NN | 91.2%
34 | CC[C@@]1(C(N)=O)CC2C=CC1C2 (stereo not given in full) | 123%
35 | CCCCCC(=O)N1c2ccccc2NC2=C(C(=O)CC(c3ccc(OC)c(OC)c3)C2)C1c1ccc(C(F)(F)F)cc1 (stereo not given) | 57.2%
36 | COc1cc(Cn2c(-c3ccccc3)c(Cl)c3c2-c2oncc2CC3)cc(OC)c1 | 26.5%
37 | O=C1CC(c2cccc(-c3cccnc3)c2)=Nc2ccc(Br)cc2N1 | -4.26% (active)
38 | Cc1nc2ccc(-n3c(-c4ccc(Cl)cc4)nc4ccccc4c3=O)cc2n1Cc1ccccc1 | 89.7%
39 | COc1ccc(-c2n/c(=C\c3c(O)[nH]c4ccccc34)cc3c2=Nc2ccccc2-3)cc1 | 56.2%
40 | COc1ccc(C(C)=O)cc1N1C(=O)C2C(C1=O)C1(c3ccccc3)C(=O)C2(c2ccccc2)C(c2ccc(C)cc2)=C1c1ccc(C)cc1 (stereo not given) | 54.1%

Source: PubChem BioAssay (NCI)
